The record followed here is the supplement of paper PMC10105736.

Common to all, as to experiment: MAPPIT interaction score (arbitrary units); higher = stronger binary interaction signal, active = hit call of the paper
The target in one assay is AP-1mu. Particulars: MAPPIT configuration: N-C; pair source set: screen_4. Here is the method:
(§1)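 MAPPIT in HEK293T cells: Drosophila bait and prey ORFs (from the FlyBi ORF collection) were co-transfected in quadruplicate, with two wells stimulated by erythropoietin. Interaction-dependent JAK-STAT activation was read out with a STAT-responsive firefly luciferase reporter. Positive calls use the 99th percentile of random reference set (RRS) scores within each batch […]. Batches Dvs01 and Dvs02 used the N-N configuration and Dvs04 the N-C configuration. Pairs come from FlyBi screens, CuraGen, DPiM, Finley Y2H, Lit-BM-16, Lit-BS-16 and RRS.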

The next assay deals with ACOX1. Particulars: MAPPIT configuration: N-N; pair source set: Curagen_low_conf. Here is the method:
as §1

The next assay concerns the target mbo. Particulars: pair source set: Lit-BM-16. Here is the method:
as §1

For a further assay, the target named is 14-3-3epsilon. The settings on record: pair source set: Lit-BM-16. Here is the method: as §1
The next assay concerns the target hpo. The settings on record: MAPPIT configuration: N-N; pair source set: Lit-BM-16. As to the method:
as §1

The next assay deals with sd. The settings on record: MAPPIT configuration: N-C; pair source set: Lit-BM-16. Here is the method:
as §1

For the next assay, the target named is ATPCL. Particulars: MAPPIT configuration: N-N. As to the method:
as §1

Another assay addresses Cka. Particulars: MAPPIT configuration: N-N; pair source set: Curagen_low_conf. Here is the method: as §1
The target of another assay is CycK. Particulars: MAPPIT configuration: N-N; pair source set: Finley_Y2H. Here is the method: as §1
A further assay addresses Dsp1. The settings on record: pair source set: RRS. As to the method: as §1
A further assay concerns the target Fkbp12. The settings on record: MAPPIT configuration: N-N; pair source set: Lit-BS-16. As to the method: as §1
The next assay deals with dod. The settings on record: MAPPIT configuration: N-N; pair source set: screen_1. Here is the method:
as §1

For another assay, the target named is eIF4E3. Particulars: MAPPIT configuration: N-N; pair source set: Curagen_high_conf. As to the method:
as §1

In a further assay the target is AP-2alpha. The settings on record: MAPPIT configuration: N-N; pair source set: DPIM. Here is the method:
as §1

The target in the next assay is CG9667. Particulars: MAPPIT configuration: N-N; pair source set: DPIM. Here is the method:
as §1

The target in another assay is 128up. Particulars: MAPPIT configuration: N-N; pair source set: DPIM. Here is the method:
as §1

Unmarked numbers belong to inactive results.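 The calls were made as follows: active = MAPPIT score above the 99th percentile of random reference set scores in the same batch; inactive = at or below it.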
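Also: HEK293T cells with Epo stimulation, STAT-responsive firefly luciferase reporter, fold induction versus unstimulated cells divided by the larger fold induction of two negative controls lacking either bait or prey.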

B1: Cp38 (protein)
chain: MTRSTYIWALAACLIACASANYGSSQGYGPESGSGASDGGADAASAAAAAAGGAGGAGGEYGGANAGAGALESGADAAGVAQAGQSSYGSDQNIPYKPVNTKGNTLTSSITYPQNKGEILIHRPAPIIVKRPPTKVLVNHPPLVVKPAPVVLHKPPAIVLRKVYVKHHPRRVKVEPVFVNVVKPPAEKYFVNENKQGYGQGSQSHGHGHGHGGHGHGHSGHGHGGHGAGPHGPGPHDGGRALPAYASGADSAAASAGYQLLQSGNQGLSALANIAGEREGPYGPAPSHQHYSAGPAGHGGYAAPAY
As for B1, the MAPPIT interaction score with AP-1mu is 0.503.

B2: emb (protein)
chain: MATMLTSDEAGKLLDFSQKLDINLLDKIVEVVYTAQGEQLRLAQSILTTLKEHPEAWTRVDSILEYSQNQRTKFYALQILEEVIKTRWKVLPRNQCEGIKKYVVSLIIKTSSDPIVMEQNKVYLNKLNMILVHILKREWPRNWETFISDIVGASKTNESLCMNNMVILKNLSEEVFDFSQGQITQTKAKHLKDTMCSEFSQIFTLCSFVLENSMNAALIHVTLETLLRFLNWIPLGYIFETQQIETLIFKFLSVPMFRNVTLKCLSEIAGLTAANYDENFATLFKDTMVQLEQIVGQNMNMNHVFKHGSDTEQELVLNLAMFLCTFLKEHGKLVEDAKYVDYLNQALMYLVMISEVEDVEVFKICLEYWNSLVEDLYNSEFFHPTLESTKRQQVYPRRRFYAPILSKVRFIMISRMAKPEEVLVVENENGEVVREFMKDTNSINLYKNMRETLVFLTHLDSVDTDRIMTLKLLNQVNGSEFSWKNLNTLCWAIGSISGAFCEEDEKRFLVTVIKDLLGLCEQKKGKDNKAIIASNIMYVVGQYPRFLRAHWKFLKTVVNKLFEFMHETHDGVQDMACDTFIKIAIKCRRYFVTIQPNEACTFIDEILTTMSSIICDLQPQQVHTFYEAVGYMISAQVDQVQQDVLIERYMQLPNQVWDDIISRASKNVDFLKNMTAVKQLGSILKTNVAACKALGHAYVIQLGRIYLDMLNVYKITSENIIQAIEVNGVNVNNQPLIKTMHVVKKETLNLISEWVSRSNDNQLVMDNFIPPLLDAILLDYQRCKVPSAREPKVLSAMAIIVHKLRQHITNEVPKIFDAVFECTLDMINKNFEDFPQHRLSFYELLQAVNAHCFKAFLNIPPAQFKLVFDSVVWAFKHTMRNVADMGLNILFKMLQNLDQHPGAAQSFYQTYFTDILMQIFSVVTDTSHTAGLPNHAIILAYMFSLVENRKITVNLGPIPDNMIFIQEYVASLLKSAFTHLSDNQVKVFVTGLFNLDENVQAFKEHLRDFLIQIREATGEDDSDLYLEEREAALAEEQSNKHQMQRNIPGMLNPHELPEDMQDE
As for B2, the results for the MAPPIT interaction score with ACOX1, in the assay with mbo (MAPPIT configuration: N-C) and with mbo (MAPPIT configuration: N-N) were 1.6, 1.34 and 1.54, respectively.

B3: yki (protein)
chain: MLTTMSASSNTNSLIEKEIDDEDMLSPIKSNNLVVRVNQDTDDNLQALFDSVLNPGDAKRPLQLPLRMRKLPNSFFTPPAPSHSRANSADSTYDAGSQSSINIGNKASIVQQPDGQSPIAAIPQLQIQPSPQHSRLAIHHSRARSSPASLQQNYNVRARSDAAAANNPNANPSSQQQPAGPTFPENSAQEFPSGAPASSAIDLDAMNTCMSQDIPMSMQTVHKKQRSYDVISPIQLNRQLGALPPGWEQAKTNDGQIYYLNHTTKSTQWEDPRIQYRQQQQILMAERIKQNDVLQTTKQTTTSTIANNLGPLPDGWEQAVTESGDLYFINHIDRTTSWNDPRMQSGLSVLDCPDNLVSSLQIEDNLCSNLFNDAQAIVNPPSSHKPDDLEWYKIN
For the molecule B3, the MAPPIT interaction score with 14-3-3epsilon (MAPPIT configuration: N-C) was 2.04; with 14-3-3epsilon (MAPPIT configuration: N-N), 2.25; in the assay with hpo, 0.208; in the assay with sd it was 0.32.

B4: PAN3 (protein)
chain: MCSTYGLLSFEFSDTAAMDPIFFSPTNGIPSESKLATYMNRQNVATPSGYGLNNGFSLLNLDSPLNKKSQVTPQSPEFIPTRLGSTPNFYAPYHNAPMQLSNGLNGVNGLTAAAAAAAAAAAAAAAAVPSSTSSASSASVTISKTANGGASMLALQKTASIASVTIAQQQPQHPQKQQQHPPSVGGGAVSAASAPIAISGAPPNPAAAPFVSSMSAQTPLKGRGAMMRQESPTAAMISGAGPGEKSPPHGMTPHGASPIPSALPTSVHQENVGGTIYFYPTANAQNSQPVVNSMVVDGTHPALHGVSAVAPMSAGVPAAMMYTGHVYPGPSSNVVTMQPKTLLESAFFMPDEMRAEVLARNEISNLIMDAAEAAQHALPLEVENYHALYPLEPPAQPLHAKLTFPATTYRATHNTTGYKYCLRRIHGFRLQSTKCMTLVEMWKKLQHTNVVQLREVFTTKAFGDNSLVLVYDYHPGSQTLLAKYFTPAPETNGYTDPFQGEARPFSHKSNMQRTSNGPLLPEATIWSIIMQLTAGLKAIHHAGLACKVLDPTKIIVTGKRVRFSSCCISDITQFDPNASNPLALVNMHQQDDLTALGRLVLALACRCLQSVQRDNVQSSIDMVTRNYSTDLRNFIVYLFTTNNRRSVTDLMPMIGARFYTQLDALQSKIDMQEDELAKEMENGRLYRILVKLNSINERPDFNLDCTWSETGDRYMLKLFRDYLFHSVTEDGRPWLDHAHIVQCLNKLDAGSIERVQLMSRDEQSVLIVSYAELKNCLENAFSELMSSAAN
As for B4, the MAPPIT interaction score with ATPCL (pair source set: Curagen_high_conf) is 0.129; with ATPCL (pair source set: Lit-BS-16), 0.112; with Cka, -0.663; in the assay with CycK, 3.73 (active); in the assay with Dsp1 (MAPPIT configuration: N-C) it was 0.178; with Dsp1 (MAPPIT configuration: N-N) it was -0.667. Also, the MAPPIT interaction score with Fkbp12 was 1.71; with dod, 2.85 (active); with eIF4E3 it was 2.53 (active).

B5: CG10417 (protein)
chain: MGAYLSHPKTDKTSTDQFNELLAVGASSMQGWRNSQEDAHNSILNFDNNTSFFAVYDGHGGAEVAQYCADKLPHFLKNLETYKNGQFEVALKEAFLGFDKTLLDPSIVSILKILAGEHNFVDAEADDYEEEDLAELQEESNLPLNEVLEKYKGLPQKKDLDLKSSDHKENFKMRSPYFRGRRAAALAAEATNKAVMDPSAKPDGSSTSAAAAAAALSADGVANSRNPSNVVNPMAGADSNTTTSINDLSTKNAALKDDSVNDQNEGSNGTDFKHTLVSSSNKKLFATGSNDMTELNQSSKNEFTNSSTSKEFERNINSSQDDEFTDDDADYEENDNVKSPDTSSAESSDCTENDDDGDEDGNEDSDEEETDEDQMANDNFCANMIEEPGKDSGCTAVVCLLQGRDLYVANAGDSRCVISRSGQAIEMSIDHKPEDDEEASRIIKAGGRVTLDGRVNGGLNLSRALGDHAYKTNVTLPAEEQMISALPDIKKLIITPEDEFMVLACDGIWNYMSSEEVVEFVRCRLKDNKKLSTICEELFDNCLAPNTMGDGTGCDNMTAVIVQFKKKLQELQSTIPPNQTEDKLLKTSENVSHSLNDQSASKRCASQNADADDEILEKNNSKRLKTDLEQENIKDRTPSPSNQNEDPTQKAIKEVTIIVSSS
Take B5: the MAPPIT interaction score with AP-2alpha is 0.508; in the assay with CG9667, 0.00387.

B6: mod (protein)
chain: MAQKKAVTVKGKKATNGEEKPLAKRVTKSTKVQEEETVVPQSPSKKSRKQPVKEVPQFSEEDESDVEEQNDEQPGDDSDFETEEAAGLIDDEAEEDEEYNSDDEEDDDDDELEPGEVSKSEGADEVDESDDDEEAPVEKPVSKKSEKANSEKSEENRGIPKVKVGKIPLGTPKNQIVFVTNLPNEYLHKDLVALFAKFGRLSALQRFTNLNGNKSVLIAFDTSTGAEAVLQAKPKALTLGDNVLSVSQPRNKEENNERTVVVGLIGPNITKDDLKTFFEKVAPVEAVTISSNRLMPRAFVRLASVDDIPKALKLHSTELFSRFITVRRISQESISRTSELTLVVENVGKHESYSSDALEKIFKKFGDVEEIDVVCSKAVLAFVTFKQSDAATKALAQLDGKTVNKFEWKLHRFERSTSGRAILVTNLTSDATEADLRKVFNDSGEIESIIMLGQKAVVKFKDDEGFCKSFLANESIVNNAPIFIEPNSLLKHRLLKKRLAIGQTRAPRKFQKDTKPNFGKKPFNKRPAQENGGKSFVKRARF
Turning to B6, in the assay with 128up, the MAPPIT interaction score was -0.0936.
